Results: PubChem BioAssay AID1508600 (Functional Genomics Laboratory (NCATS/FGL), 2020)
Hit rate of the full screen: of about 53,000 sequences, about 3,700 (7%) were called active.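 Rule for the calls: active = gene knockdowns whose robust z-score for IL-1 alpha signal is at least 2 or at most -2, so actives lie on both sides; inactive = the rest.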 Only a selection was taken, and actives are over-represented in it overall.

Assay: Components of the Cytosolic LPS Sensing Pathway: Gene Identification via Genome-wide siRNA Screen;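 note: robust z of the log signal after scaling to non-targeting control siRNA wells of the plate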
Settings: RAW264.7 macrophages, IL-1a HTRF, actives lie on both sides, screened at 100 nM (by protocol), cells primed 5 h with Pam3CSK4 first
In short: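 Knockdown: 100 nM siRNA, 48h, RAW264.7. Stimulation: Pam3CSK4 5 h, then LipidA via TransIT-TKO 24 h. Output: supernatant IL-1a HTRF, negative-control-normalized, log robust z-score; viability by CellTiter-Glo.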

Sequence | z-score
GGUUCUGGUGGUGAAUGUGTT against Kcnd1 | -1.51 (inactive)
GGCUGCCAAGAAAAUCUAUTT against Rab14 | 0.363 (inactive)
GGAGUGUGAGGUCCUCUCUTT against Sdsl | 1.85 (inactive)
GGCCAGUGUGUGGUCUAAGTT against Cd1d2 | 1.89 (inactive)
GGUAUUUGUGCCAAUUGCCTT against Ccr6 | -0.302 (inactive)
GGAAUUUGUGACCAACUAUTT against Rbm4b | 1.07 (inactive)
CGUACCAGAUGAGCUAAGUTT against Zfp513 | 2.56 (active)
GGCUGGUACUCCAUUUUAGTT against Neil2 | 0.0451 (inactive)
GGUAUGCACUCACACCAGATT against Mus81 | 0.73 (inactive)
GGAGCUAAACCAAUGGCAATT against Txndc15 | 0.479 (inactive)
GGUACCUCUACACAGAUGATT against Fgf21 | 0.0136 (inactive)
CCUGAAAUCCUGUAGCUACTT against Pgap3 | 1.35 (inactive)
GCGUAGACUUGAGGACUUATT against Uimc1 | -0.705 (inactive)
GCCUAUGACUACCUCGAGUTT against Rhob | -2.01 (active)
GGAACUUUUGGCCAGCAAGTT against Opa1 | 1.59 (inactive)
GGUUCGUGUGGUUUAACAUTT against Afg3l1 | 1.55 (inactive)
GCCGGAUCUAUUAAAGAAATT against Hdac2 | 0.134 (inactive)
GGGAGAAAAGGGUCAAAAATT against Marco | 0.819 (inactive)
GGGUCAGAUUUUCAAUGUCTT against Bmpr1b | 0.8 (inactive)
GGUGUCUGCUUCUUCAAAGTT against Slc25a26 | -2.33 (active)
GGUACUGGACCAAAUUGCUTT against Ppp1r15b | 2.26 (active)
GGCAGAAGUCCAACUUCUUTT against Pirt | -0.363 (inactive)

Sequence | z-score
GGAGACUGAGGAAGAAUCUTT against Atcay | -0.302 (inactive)
CCUGUCGUUCCUCCUUACATT against Sec11a | -1.29 (inactive)
GGCGAAAACGGUAAAGCCUTT against H1f4 | 0.448 (inactive)
GGACUGAUUGUUUUAUGCUTT against Gdap10 | -1.06 (inactive)
GGUACACAACCAUCCUUGATT against Olfr600 | -2.33 (active)
GGAUGAACCAAGCUACUGCTT against Gba2 | -0.541 (inactive)
CCAUAGGUAUCAUUGCAAGTT against Tas2r139 | -2.16 (active)
GCAAAAACCUAUAGGAAAATT against Srpk2 | 2.27 (active)
GGAUAGAGCACAGAUCCAGTT against St8sia5 | 2.38 (active)
GGAGAUCCUUAAGCUGUUGTT against Aen | -2.37 (active)
GGUUCAAGGUGAAGACUCCTT against Reg3b | 0.793 (inactive)
CUCACAAGUCAAAGCCUACTT against Zfp182 | 0.121 (inactive)
GGACAGUAUGAAUUUGAAUTT against Lcp1 | 2.44 (active)
GCAAGAAGUUCCUAUCAUCTT against Polr2b | -1.67 (inactive)
GCAAGAAGUAUUUUCAGUATT against Galnt4 | 1.34 (inactive)
CCAACUUCAAAACUAUCGUTT against Trp53bp1 | 2.19 (active)
GGAGAGAACUGAUGAAUCCTT against Sdhaf2 | -0.26 (inactive)
GGGAUUUCUUACCCUGUUUTT against Prr7 | -0.222 (inactive)
GCUUCGCUCGCAUUCUUAUTT against Rsrc1 | -0.299 (inactive)
GCAAAAUGGUUCCUUUGGATT against Sec24c | -0.396 (inactive)
CCAUAUCUCAUGAGGAAGGTT against Olfr1368 | 1.53 (inactive)
GGAUAACAGAGAUUUCUCCTT against Il15ra | 0.0534 (inactive)

Sequence | z-score
UAAAUACUUACCAGCUGGATT against Olfr1306 | 1.06 (inactive)
GGAACAGUCGGCCAUUUAATT against Tmem98 | -0.553 (inactive)
GCCUCCUUUGCUUCAUUUCTT against Fcer1g | 1.83 (inactive)
GCUCCAGAUGUUCAGAGCUTT against Fbxo9 | -2.43 (active)
GGAGUUUUCUCGAAACUUCTT against Fate1 | 0.993 (inactive)
GGCAGAUAUUUAGAUGAUGTT against Pdyn | -0.932 (inactive)
GGAGAGAGGAUAAGUCACATT against Jsrp1 | -1.44 (inactive)
GGAUUCUUCAUUUCUAGUGTT against C1qtnf6 | 0.231 (inactive)
GGACCCAUGAGGUUAACUUTT against Tbc1d22a | 0.922 (inactive)
GGCGAUCAGGCAUCAUCCUTT against Aox1 | -0.153 (inactive)
GGAGUUCAGGAAAAUUCUUTT against Fsd1l | 0.0551 (inactive)
GGGCUUCAAACCCACAGAATT against Nova2 | -1.19 (inactive)
GGACAAUUCCAUGCUUCCCTT against Il24 | -0.00641 (inactive)
CGGUUUCACGAAUUCCUCCTT against Scaper | -2.16 (active)
GGUGAAGAAAGCACUAGUUTT against Olfr979 | -0.873 (inactive)
GGCAGCAUUACACUGAAUCTT against Slc36a4 | 0.436 (inactive)
GGUUUCUGCCAUCCAUCAGTT against Zfa-ps | -0.705 (inactive)
CCGUAGAGAUCAACAACACTT against Npepl1 | 0.799 (inactive)
GCACCUCUCUACAUUACUGTT against Igflr1 | -0.0949 (inactive)
GGUAGCUGAAGAAGACUUCTT against Reg2 | -0.591 (inactive)
GGUGUGUUUUCAUGUUUUUTT against Rel | 0.388 (inactive)
CCAGGUGUAUAAUAAGAUGTT against Atp8b3 | 0.271 (inactive)

Sequence | z-score
GGAGAAAUGUUGUUGUCUUTT against Kcng3 | -0.327 (inactive)
GGCAGGAAAACUGCCAAUGTT against Gm6034 | 1.36 (inactive)
GGCUAGAAAGGGUCUCAAATT against Cyp3a25 | -1.48 (inactive)
GGACCUGUAUUCACACCUUTT against Wdr61 | 0.0931 (inactive)
GGAGGUCCAGGAUUUUAUATT against Styk1 | 1.12 (inactive)
GCCAUGAUGCAUUAUGUAUTT against Haglr | -0.331 (inactive)
GGAAAAAUGGUCUGUAAAATT against Adck2 | 0.508 (inactive)
GGAAAAGCUUUUGUUCCCATT against Tfb1m | 2.58 (active)
GGAGCAAGUAUUUACAUUGTT against Psmd10 | 1.55 (inactive)
GCGAUAUCUCAACUUCCCGTT against Fchsd1 | 0.541 (inactive)
GGGCAAGACUUAAUUUUGGTT against Dppa1 | -0.36 (inactive)
GGAAUCGGUACUCUUCCACTT against Tcerg1l | 0.26 (inactive)
GCCAGGAGUCCUUUAGGAATT against Tmem159 | -0.184 (inactive)
GGUUCAGACACCACUUCAGTT against Bgn | 2.56 (active)
GGACCAUGCUCCCUACUUATT against Prss37 | 0.386 (inactive)
GGUAUUGAUGCCAAAUUAATT against Plekha5 | 1.38 (inactive)
GGUGACUACUACAGGAAACTT against Hps1 | 2.3 (active)
GGCUACACUCUGACAGCACTT against Znhit2 | -0.666 (inactive)
GGAUGAGUCUUUCUAGUUATT against Nipa1 | -0.337 (inactive)
GGAAAAAUAGGUCGAAUGATT against Arntl | 0.229 (inactive)
CGUAAAACUCUUAGGCAUGTT against Npm1 | 1.13 (inactive)
CCCUUUACAUUACUCUAGCTT against Olfr715 | 0.141 (inactive)

Sequence | z-score
CCAUUUAUGGGUUUUCUCUTT against Taar7b | 0.12 (inactive)
GCAGAAUUGAAGCUGGAAUTT against Stag1 | 2.49 (active)
CCAGCUAAACUCUGUAAAATT against Zfp639 | -0.113 (inactive)
GGGAUCCUUAUUUCAUACUTT against Olfr868 | 1.16 (inactive)
CCUGUACCUGCGUAUUCAATT against Grap | -1.63 (inactive)
GGAAAUACCCACCUUAUACTT against Efhc2 | 2.51 (active)
CCAGUCCUACUUAGCAAAGTT against Lrrc75a | -1.48 (inactive)
GCAUUCAGACCAUGACACUTT against Trim30d | 0.914 (inactive)
GGACAAGCUGAAGACGCACTT against Zfp64 | 3.03 (active)
GGAUGUGCACGAAGGACAGTT against Cdh2 | 2.09 (active)
GCAGAGGCUCUCCUUAUAGTT against Ccser2 | 0.747 (inactive)
CCUCCUCUCCUAAAUGCCUTT against Llcfc1 | -1.23 (inactive)
GCCUUAACUAUGUUGUCUATT against Mgst1 | 0.893 (inactive)
GUACUAGCUAAUUGGGCCATT against Speer4b | 0.651 (inactive)
GGUGAUGCAGCAGAUCAUUTT against Nfyc | 0.0427 (inactive)
GCCUGUUCGGUGUUCAACUTT against Etv3 | 0.808 (inactive)
GGAUACAAGCCUUUUAACCTT against Sri | -0.0625 (inactive)
CCGAGCAAAAUCUCAAAUUTT against Mdh1 | 1.89 (inactive)
GCUGAAUGCGACAUUUAUATT against Hk2 | 0.668 (inactive)
GGUGGAACCCAAUGACACCTT against Cers5 | 1.21 (inactive)
